Pf Dd2 growth: inhibitors of Plasmodium falciparum Dd2 growth; hit rate 4.3% among 120,000; Potency, µM (top dose mostly 28.9 µM), actives largely listed as inhibitors; P. falciparum Dd2 growth, SYBR Green, 72 h; active = well fitted inhibition curve with a large enough effect; also: nearly all actives have a fitted effect of over 65% in size
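Infected erythrocytes (Dd2, 0.3% parasitemia, 2.5% hematocrit final) are added to compound in RPMI-1640/Albumax II medium, grown 72 h at 37C in low oxygen, then lysed with saponin/Triton-X containing SYBR Green and read by fluorescence.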
Large screens that a line does not name were inactive. This excerpt belongs to a sample that is enriched for hits.

Cc1noc([C@@H]2CC(F)(F)CN2C(=O)c2cc(C)oc2C)n1	none
O=C(Cn1ccnc1)N1CCC(N2C(=O)C3(CCCC3)C2c2ccccc2)CC1 (stereo unspecified)	none
O=C1CC(c2noc(-c3ccc4c(c3)OCO4)n2)CN1c1ccc(Cl)cc1 (stereo unspecified)	none
COc1cc(C(=O)Nc2nonc2-c2ccc(C)c(C)c2)cc(OC)c1OC	none
COCCn1ncc(N2CCC(NC(=O)c3ccc(C(C)C)cc3)CC2)cc1=O	none
c1cncc(CN2CCC(OC3CCN(Cc4ccncc4)CC3)CC2)c1	none
O=C1Nc2ccccc2CNC12CCN(Cc1ccncc1)CC2	none
COc1ccc(-c2cc3ccc(O)c(CN4CCOCC4)c3oc2=O)cc1OC	Pf Dd2 growth 10µM
CS(=O)(=O)N1CCC(Oc2ccc(C(=O)NCCc3cnccn3)cc2Cl)CC1	none
CC(=O)NC[C@H]1C[C@@H]2CCN1C[C@@H]2c1cc(-c2ccc3ccccc3c2)nn1C	none
COc1ccc(C(=O)N[C@H]2C[C@@H](Cc3cc(-c4ccccc4)on3)C2(C)C)cc1	Pf Dd2 growth 4.47µM
CCn1cnnc1CC1CCNC1 (stereo unspecified)	none
COCCN1Cc2[nH]nc(-c3ccsc3)c2CC1=O	none
COc1ccc(CNC(=O)C(=O)Nc2ccc(OC)cc2OC)cc1	Pf Dd2 growth 5.6µM
COc1ccc2c(c1)C1(CCN(S(=O)(=O)c3cccc(F)c3)C1)C(=O)N2 (stereo unspecified)	none
COc1ccc(CN2C(=O)COC[C@@H]2[C@H](O)c2ccc(NC(C)=O)cc2)cc1	none
CN(C)c1nc(-c2ccccc2)nc2c1CCN(C(=O)c1ccncc1)C2	none
Cc1ccccc1CNC(=O)[C@H]1CN(Cc2ccccc2)C[C@H]1C(=O)O	none
O=C(O)c1cccc2c1CCN2C(=O)c1ccccc1	none
O=C(NCCCN1CCOCC1)c1ccc(N2CC3CC(C2)[C@H]2CCCC(=O)N2C3)nc1 (stereo partly specified)	none
CCN(CC)C(=O)C(NC(=O)c1ccc(OC)cc1)C1CCN(C(C)=O)CC1 (stereo unspecified)	none
Cc1cc(-c2cnc(Nc3ccc(F)cc3)c3c2CCO3)ccn1	none
CCCC1=Nc2cc(C(=O)NCc3ccc(OC)cc3)ccc2Sc2ccc(C)cc21	none
Cc1cccc(C(=O)N2CCn3nnc(CCC(=O)NC4CC4)c3C2)c1	none
CCN(CC)C(=O)N1CCC(n2c(C)cnc2C2CCOCC2)CC1	none
O=[N+]([O-])c1ccc(O)c(-c2ccnc3cc(-c4ccccc4)nn23)c1	Pf Dd2 growth 10µM
Cc1ccccc1Nc1sc(C(=O)c2ccccc2)c(N)c1S(C)(=O)=O	none
O=C1NCCCCCCN(C(=O)Nc2ccccc2F)[C@H]2C[C@H](c3nc(-c4cccnc4)no3)C[C@@H]12	none
Cc1cn2nc(C(=O)N3CCC(NC(=O)c4ccccc4Cl)CC3)cc2c(=O)[nH]1	none
CN1C(=O)CCCCC1C(=O)N1CCCCC1 (stereo unspecified)	none
OC1(CN2CCN(c3ccc(F)c(Cl)c3)CC2)CCCNC1 (stereo unspecified)	Pf Dd2 growth 7.94µM
Cn1cc(-c2ccc(F)c(Cl)c2)c2nc(CO)cn2c1=O	none
Cc1nc(-c2ccccc2Br)cc([C@H]2CN3CC[C@H]2C[C@@H]3CNC(=O)C2CC2)n1	none
COc1ccccc1NC(=O)CSC1=Nc2ccccc2C2=NC(CCC(=O)NCCc3ccccc3)C(=O)N12 (stereo unspecified)	none
O=C(Nc1cc2c(cc1C(=O)c1ccccc1Cl)OCCO2)c1ccc(Br)cc1	none
CCCN(CC1CCOC1)C(=O)Nc1ccc(Br)cc1 (stereo unspecified)	none
COc1ccc(C(=O)NC(C(=O)NC(C)C(C)C)C2CCN(C(=O)c3ccc(C)cc3)CC2)cc1 (stereo unspecified)	Pf Dd2 growth 2.5µM
COc1cccc(CN2Cc3nc(N(C)c4ccccc4)ccc3OCC2=O)c1	none
COC[C@@H]1CN(C(=O)c2cccc(C)c2)C[C@H]1c1nc(C2CC2)no1	none
COCCC(=O)N1CCC(n2c(C)cnc2C2CC2)CC1	none
CCOc1ccc(-c2csc3ncnc(Nc4cccc(O)c4)c23)cc1	Pf Dd2 growth 10µM
CCCCNc1cc(N2CCN(C3CCCCC3)CC2)c2noc3c2c1C(=O)c1ccccc1-3	Pf Dd2 growth 2.5µM
O=C(NCCCN1CCCc2ccccc21)c1ccc(N2CC3CC(C2)[C@H]2CCCC(=O)N2C3)nc1 (stereo partly specified)	Pf Dd2 growth 11.2µM
Fc1cccc(-c2nnn3c2nc(NCc2ccc4c(c2)OCO4)c2ccccc23)c1	none
CCNC(=O)N[C@H]1C[C@@H](Cc2cc(-c3ccccc3)on2)C1(C)C	none
CCCSC1=NC2(CCN(C(=O)NC3CCCCC3)CC2)N=C1c1ccccc1	none
Cc1c(Cl)cc(C(=O)N(C)CCC2CCOCC2)cc1Cl	none
COc1ccc(N2CC(C(=O)NCCOc3ccccc3)NC2=O)cc1 (stereo unspecified)	none
CCN(CC)CC[C@H]1CN(C(=O)NC(C)C)CC[C@H]1CC(=O)O	none
COc1cc(NC(=O)CSc2nc(-c3ccccc3)no2)cc(OC)c1	Pf Dd2 growth 1.12µM
CS(=O)(=O)N1CCCC1c1noc(CCC(=O)NC2CC2)n1 (stereo unspecified)	none
O=C1Cc2c(-c3ccsc3)n[nH]c2CN1Cc1ccccc1	Pf Dd2 growth 5.62µM
COc1ccc(OCc2nc(C)c(CCO)c(=O)n2CC(=O)Nc2ccccc2Cl)cc1	none
O=C(NCC1CC1)c1ccc(N2CC3CC(C2)[C@H]2CCCC(=O)N2C3)nc1 (stereo partly specified)	none
O=C(Nc1cc(Cl)ccc1Cl)c1cc2nc(-c3ccc4c(c3)OCO4)cc(C(F)(F)F)n2n1	none
COc1cc(NC(=O)CSc2nc3ccccc3nc2Cc2ccc(Cl)cc2)cc(OC)c1	none
C=CCNC(=O)CCc1c(C)nn(-c2ccc(F)cc2)c1Oc1cccc(F)c1	none
Cc1ccc(-c2noc([C@@H]3Cc4nc[nH]c4CN3C(=O)COCC(=O)O)n2)cc1	none
O=C1NCCOCCCN(C(=O)C2CC2)[C@H]2CCCC[C@@H]12	none
COC[C@@]12CC[C@@H](N3CCOCC3)C[C@H]1CCN(c1nccc(N)n1)C2	none
COc1ccc(-c2csc3ncnc(Nc4cccc(F)c4)c23)cc1	none
COC[C@H]1CCCN1C(=O)C[C@@H]1O[C@H](CNC(=O)Nc2ccccc2)[C@@H](O)[C@H]1O	none
O=[S+]1([O-])NCC2(CCN(CC3CCOCC3)C2)Oc2ncccc21 (stereo unspecified)	none
COc1ccc(C)cc1NC(=O)c1ccc2c(SCC(=O)O)c3c(nc2c1)CCCC3	none
Fc1cccc(-c2nnn3c2nc(NC2CCCCC2)c2ccccc23)c1	Pf Dd2 growth 8.9µM
NC(=O)CNC(=O)C1=C[C@@H](Oc2cc(F)ccc2Br)[C@H](O)[C@H](O)C1	none
CN1CCc2c(sc(NC(=O)CSc3ccccc3)c2-c2nc3ccccc3s2)C1	Pf Dd2 growth 11µM
